Assay results taken from PubChem BioAssay (NCATS).
Values joined by “and” are separate entries in the source; they are usually repeats but may differ in a detail not shown here. Equal entries are not always repeated. Inconclusive results are not listed. A call without a number means that no potency is given here. Active and inactive are the calls of the source. Calls follow the shape of the dose curve; as a rule, active = well fitted cell-killing curve with a large enough effect; inconclusive = small, poorly fitted or top-dose-only effect; inactive = no such curve, though single readings can be large or run the other way.

Test: qHTS of pediatric cancer cell lines to identify multiple opportunities for drug repurposing: Confirmatory screen for BT-37 cells (AID 1347117); also: nearly all actives have a fitted effect of over 55% in size
Conditions: BT-37 pediatric cancer cells, viability; series mostly up to 45.9 µM
Source text: Drug repurposing or repositioning has been offered as a strategy for drug development in oncology programs. This approach has special potential for childhood cancers and other rare or orphan diseases, where the expected return on new drug development has been a disincentive to pharmaceuticals.
In this project we exploit the poly-pharmacology of drugs to discover new indications via phenotypic screening of a panel of 19 well-characterized cell lines derived from solid tumors seen in children and adolescents. The goal is to identify approved drugs with previously unrecognized anticancer properties that has the potential to reveal new mechanisms and biological processes involved in carcinogenesis or drug resistance. We employed a titration-based paradigm (quantitative high-throughput screening or qHTS), where all compounds were tested at multiple concentrations for their effect on cell viability. Concentration-response curves (CRCs) were derived directly from the primary screen, and both potency and efficacy values were used to identify compounds with robust bioactivity profiles. We screened the NIH Chemical Genomics Center (NCGC) Pharmaceutical Collection (NPC) and Mechanism Interrogation Plate (MIPE) small molecule collections of approved and investigational compounds against these cell lines; and measured metabolically active cells after 48 hours of compound treatment as a proxy for cell viability.
Assay Submitter: Nathalia J. Martinez, National Center for Advancing Translational Sciences, National Institutes of Health, Rockville, MD, USA; email: natalia.martinez@nih.gov
[1] Shen, M et al. Quantitative high-throughput phenotypic screening of pediatric cancer cell lines identifies multiple opportunities for drug repurposing. Oncotarget 2017 Dec 19;9(4):4758-4772. PMID 29435139.
The cells were obtained from University of North Carolina (UNC), Pediatric Preclinical Testing Program (PPT), and Coriell Institute (CI).
qHTS cell viability assay:
Cells were assayed in growth media at a density of 500-1,000 cells/well. Five microliters of cells were dispensed into 1,536-well, white, solid-bottom, TC-treated plates (Greiner Bio One) using a multidrop dispenser and incubated at 37 degrees C, 5% CO2, under a humidified atmosphere for 5 hours. Twenty-three nanoliters of compounds and controls (neutral control DMSO or positive control bortezomib at final concentration of 2.3 µM) were subsequently transferred by Kalypsys pintool. For primary screens, the MIPE collection was tested at 11-point dilutions (final concentrations range from 0.78 nM to 46 µM) and the NPC collection at 8-point dilutions (final concentrations range from 0.59 nM to 46 µM). Compounds tested in follow-up screens were assayed at 11-point dilutions. Cells were incubated for 48 hours, followed by addition of 3 µL of CellTiter-Glo (Promega). After a 15 min incubation at room temperature, samples were analyzed for luminescence intensity using a ViewLux High-throughput CCD imager equipped with clear filters.
Potency is read from the fitted curve at half-maximal effect.

| SMILES | Potency |
| --- | --- |
| CCC(=O)O[C@]1(C(=O)CCl)[C@@H](C)C[C@H]2[C@@H]3CCC4=CC(=O)C=C[C@]4(C)[C@@]3(F)[C@@H](O)C[C@@]21C | inactive |
| Oc1c(Cl)cc(Cl)c2cccnc12 | 18.5 µM (active) |
| Cn1nnc2c(C(N)=O)ncn2c1=O | inactive |
| CC1CC2C3CCC4=CC(=O)C=C[C@]4(C)[C@@]3(F)[C@@H](O)C[C@]2(C)[C@@]1(O)C(=O)CO (stereo partly specified) | inactive |
| COC(=O)Nc1nc2ccc(Sc3ccccc3)cc2[nH]1 | 1.85 µM (active) |
| CS(=O)(=O)c1ccc([C@@H](O)[C@@H](CO)NC(=O)C(Cl)Cl)cc1 | inactive |
| CNNCc1ccc(C(=O)NC(C)C)cc1 | inactive |
| Cc1cccc(N(C)C(=S)Oc2ccc3ccccc3c2)c1 | inactive |
| CC(C)NCC(O)c1ccc(NS(C)(=O)=O)cc1 (stereo unspecified) | inactive |
| Nc1nc(N)nc(-c2cc(Cl)ccc2Cl)n1 | inactive |
| COc1cc2nc(N3CCCN(C)CC3)nc(NC3CCN(Cc4ccccc4)CC3)c2cc1OC | 20.8 µM (active) |
| COc1ccc(-c2ccc3cc(C(=O)O)ccc3c2)cc1C12CC3CC(CC(C3)C1)C2 | 7.37 µM (active) |
| CN(C)c1ccc(C(=C2C=CC(=[N+](C)C)C=C2)c2ccc(N(C)C)cc2)cc1 | 1.17 µM (active) |
| CN1CCCC(n2nc(Cc3ccc(Cl)cc3)c3ccccc3c2=O)CC1 (stereo unspecified) | 23.3 µM (active) |
| CNS(=O)(=O)CCc1ccc2[nH]cc(C3CCN(C)CC3)c2c1 | inactive |
| COc1cc(NCc2ccc3nc(N)nc(N)c3c2C)cc(OC)c1OC | 2.61 µM (active) |
| CNCC[C@H](Oc1cccc2ccccc12)c1cccs1 | inactive |
| COc1cc2c(Nc3ccc(Br)cc3F)ncnc2cc1OCC1CCN(C)CC1 | inactive |

| SMILES | Potency |
| --- | --- |
| CC(C)(C#N)c1cc(Cn2cncn2)cc(C(C)(C)C#N)c1 | inactive |
| Nc1nc(=S)c2[nH]cnc2[nH]1 | 3.29 µM (active) and 2.93 µM (active) |
| COc1cc([C@@H]2c3cc4c(cc3[C@H](O)[C@H]3COC(=O)[C@H]23)OCO4)cc(OC)c1OC | 0.0522 µM (active) |
| CCOC(=O)c1ccc(C#Cc2ccc3c(c2)C(C)(C)CCS3)nc1 | inactive |
| COC(=O)Nc1nc2ccc(S(=O)c3ccccc3)cc2[nH]1 (stereo unspecified) | 2.08 µM (active) |
| COc1nc(N)nc2c1ncn2[C@@H]1O[C@H](CO)[C@@H](O)[C@@H]1O | 18.5 µM (active) |
| CCc1c2c(nc3ccc(OC(=O)N4CCC(N5CCCCC5)CC4)cc13)-c1cc3c(c(=O)n1C2)COC(=O)[C@]3(O)CC | 0.928 µM (active) |
| CCOC(=O)[C@H](CCc1ccccc1)N[C@H]1CS[C@H](c2cccs2)CN(CC(=O)O)C1=O | inactive |
| C[C@@H]1C[C@H]2[C@@H]3CCC4=CC(=O)C=C[C@]4(C)[C@@]3(Cl)[C@@H](O)C[C@]2(C)[C@@]1(OC(=O)c1ccco1)C(=O)CCl | 0.369 µM (active) |
| CC(C)C[C@H](NC(=O)[C@H](CCc1ccccc1)NC(=O)CN1CCOCC1)C(=O)N[C@@H](Cc1ccccc1)C(=O)N[C@@H](CC(C)C)C(=O)[C@@]1(C)CO1 | 0.0928 µM (active) |
| CCC(=O)O[C@]1(C(=O)SCF)[C@H](C)C[C@H]2[C@@H]3C[C@H](F)C4=CC(=O)C=C[C@]4(C)[C@@]3(F)[C@@H](O)C[C@@]21C | inactive |
| CNC(=O)c1cc(Oc2ccc(NC(=O)Nc3ccc(Cl)c(C(F)(F)F)c3)cc2)ccn1 | 23.3 µM (active) |
| CC(C)(C)C(=O)OCOP(=O)(COCCn1cnc2c(N)ncnc21)OCOC(=O)C(C)(C)C | 3.69 µM (active) |
| C[C@@H](CN1CC(=O)NC(=O)C1)N1CC(=O)NC(=O)C1 | inactive |
| CO[C@@]12[C@H](COC(N)=O)C3=C(C(=O)C(C)=C(N)C3=O)N1C[C@@H]1N[C@@H]12 | 0.737 µM (active) |
| Nc1nc(F)nc2c1ncn2[C@@H]1O[C@H](CO)[C@@H](O)[C@@H]1O | 14.7 µM (active) and 414 nM (active) |
| Nc1[nH]c(=O)ncc1F | inactive |
| O=NN(CCCl)C(=O)NC1CCCCC1 | inactive |
